G9a block: inhibitors of human histone lysine methyltransferase G9a. Q96KQ7. G9a H3K9 monomethylation, AlphaScreen, 2 h. Potency, µM (top dose mostly 102 µM), actives largely listed as inhibitors. actives 8.8% (n = 350,000). AID 504332; also: nearly all actives have a fitted effect of over 75% in size
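Readings reflect AlphaScreen signal from monomethyl-H3K9 antibody detection. HMT at 20 nM; substrate b-H3K9 500 nM; cofactor SAM 20 uM; 2 h RT reaction; compounds tested as titrations in qHTS with 15 min preincubation.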
HP1b chromo inh: HP1-beta chromodomain-methylated histone interaction inhibition | Potency, µM (series often up to 114 µM), actives largely listed as inhibitors | AlphaScreen HP1-beta / biotin-H3K9me3 peptide binding | actives 0.56% (n = 390,000) | AID 540317 | P83916; also: nearly all actives have a fitted effect of over 70% in size
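Compound inhibition of the preformed complex between 50 nM HP1-beta and 50 nM biotinylated H3K9me3 peptide was read by AlphaScreen. Buffer was PBS pH 7.4 with 0.01% Tween-20. Incubations ran 30 min at room temperature, with 10 ug/mL donor/acceptor beads.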
JMJD2A Tudor inh: blocks the human JMJD2A Tudor domain | O75164 | AlphaScreen JMJD2A-Tudor / H3K4me3 peptide binding | Potency, µM (highest dose often 114 µM), hits mostly inhibitors | actives 4.4% (n = 390,000); also: nearly all actives have a fitted effect of over 50% in size
BAZ2B block: inhibitors of human BAZ2B bromodomain. actives 4.4% (n = 360,000). AlphaScreen BAZ2B-H3K14Ac peptide displacement. Potency, µM (top dose mostly 114 µM), actives largely listed as inhibitors. Q9UIF8; also: nearly all actives have a fitted effect of over 60% in size
Target sequence (Q9UIF8 whole entry, looked up): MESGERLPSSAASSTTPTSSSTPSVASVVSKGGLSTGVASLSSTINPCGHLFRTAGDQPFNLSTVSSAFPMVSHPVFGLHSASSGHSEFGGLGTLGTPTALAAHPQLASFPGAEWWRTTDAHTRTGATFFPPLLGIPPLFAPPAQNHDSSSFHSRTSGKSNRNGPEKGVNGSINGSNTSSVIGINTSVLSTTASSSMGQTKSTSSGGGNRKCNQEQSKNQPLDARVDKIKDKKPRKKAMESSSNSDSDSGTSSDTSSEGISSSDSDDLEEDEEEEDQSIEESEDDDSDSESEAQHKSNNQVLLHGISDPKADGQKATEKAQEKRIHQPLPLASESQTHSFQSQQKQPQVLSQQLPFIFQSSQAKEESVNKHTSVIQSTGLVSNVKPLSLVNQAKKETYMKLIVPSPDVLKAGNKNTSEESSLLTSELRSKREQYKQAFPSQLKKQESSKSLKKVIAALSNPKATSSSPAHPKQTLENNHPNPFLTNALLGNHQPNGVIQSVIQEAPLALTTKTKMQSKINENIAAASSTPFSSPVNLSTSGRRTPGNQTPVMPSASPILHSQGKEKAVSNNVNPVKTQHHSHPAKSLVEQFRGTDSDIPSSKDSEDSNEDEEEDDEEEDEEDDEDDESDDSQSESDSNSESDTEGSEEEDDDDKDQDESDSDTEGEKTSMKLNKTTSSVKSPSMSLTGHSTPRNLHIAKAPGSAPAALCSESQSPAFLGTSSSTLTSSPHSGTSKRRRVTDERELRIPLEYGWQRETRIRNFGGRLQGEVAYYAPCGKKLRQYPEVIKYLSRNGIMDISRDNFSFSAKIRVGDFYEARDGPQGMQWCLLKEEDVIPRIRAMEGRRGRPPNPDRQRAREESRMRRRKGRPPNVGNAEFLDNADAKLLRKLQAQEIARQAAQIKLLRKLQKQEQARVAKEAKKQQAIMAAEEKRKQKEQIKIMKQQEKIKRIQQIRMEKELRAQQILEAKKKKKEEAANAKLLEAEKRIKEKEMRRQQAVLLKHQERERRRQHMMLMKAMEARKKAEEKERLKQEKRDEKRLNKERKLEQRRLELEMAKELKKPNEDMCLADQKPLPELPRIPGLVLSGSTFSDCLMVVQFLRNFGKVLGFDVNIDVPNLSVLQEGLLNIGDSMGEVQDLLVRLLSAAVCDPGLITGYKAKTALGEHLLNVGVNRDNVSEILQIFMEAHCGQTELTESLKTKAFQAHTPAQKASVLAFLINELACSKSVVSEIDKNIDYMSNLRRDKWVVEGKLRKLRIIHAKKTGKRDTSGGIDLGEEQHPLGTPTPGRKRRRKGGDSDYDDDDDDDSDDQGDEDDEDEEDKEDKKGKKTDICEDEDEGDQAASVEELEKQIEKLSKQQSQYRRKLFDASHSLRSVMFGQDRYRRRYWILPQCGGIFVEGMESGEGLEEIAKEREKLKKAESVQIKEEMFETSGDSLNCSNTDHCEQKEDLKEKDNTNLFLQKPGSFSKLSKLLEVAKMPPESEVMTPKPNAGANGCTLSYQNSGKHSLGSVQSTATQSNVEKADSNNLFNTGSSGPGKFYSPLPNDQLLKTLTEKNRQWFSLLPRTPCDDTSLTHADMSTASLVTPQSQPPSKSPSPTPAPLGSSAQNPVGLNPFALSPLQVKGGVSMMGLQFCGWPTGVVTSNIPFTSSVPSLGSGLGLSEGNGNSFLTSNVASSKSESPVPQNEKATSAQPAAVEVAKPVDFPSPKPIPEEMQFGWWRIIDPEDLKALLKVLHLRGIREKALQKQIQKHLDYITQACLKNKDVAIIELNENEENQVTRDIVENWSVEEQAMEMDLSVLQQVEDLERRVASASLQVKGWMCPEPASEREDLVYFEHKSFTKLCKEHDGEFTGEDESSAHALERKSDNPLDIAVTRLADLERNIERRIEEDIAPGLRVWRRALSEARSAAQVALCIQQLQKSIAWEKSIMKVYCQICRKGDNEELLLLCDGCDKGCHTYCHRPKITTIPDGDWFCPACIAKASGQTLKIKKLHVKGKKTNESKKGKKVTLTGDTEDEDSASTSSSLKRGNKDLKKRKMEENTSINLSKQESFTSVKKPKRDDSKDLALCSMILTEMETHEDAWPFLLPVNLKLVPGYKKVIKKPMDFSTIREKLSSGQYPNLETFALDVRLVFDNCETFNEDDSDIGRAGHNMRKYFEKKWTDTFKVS
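AlphaScreen displacement: compounds (up to 110uM) incubated 30 min at room temperature with a preformed 50 nM BAZ2B/50 nM biotinylated H3K14Ac peptide complex in PBS pH 7.4 with Tween-20. Donor and acceptor beads at 10 ug/mL final added, 20 min light-protected before reading.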
L3MBTL1 inh: inhibitors of human L3MBTL1. Q9Y468. AlphaScreen L3MBTL1–H3K9me1 peptide binding. Potency, µM (series often up to 57.1 µM), hits mostly inhibitors. actives 0.66% (n = 230,000); also: nearly all actives have a fitted effect of over 60% in size
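Displacement of a biotinylated histone H3(1-15) peptide monomethylated at Lys9 (75 nM) from L3MBTL1 (50 nM) was measured by AlphaScreen after a 30 min room-temperature compound incubation; cefsulodin titration served as intraplate control.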
Sfp PPTase inh: Sfp phosphopantetheinyl transferase inhibition | Q9F4F7 | Biochemical Sfp PPTase activity, qHTS | Potency, µM, most hits filed as inhibitors | actives 3.5% (n = 310,000) | AID 1490;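 also: the enzyme is Sfp with the accession as filed and its product quenches rhodamine fluorescence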
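Reaction rates are the 30-min fluorescence difference (ex 525, em 598 nm) in wells containing 15 nM Sfp, 5 uM rhodamine-CoA and 12.5 uM BHQ-2-YbbR at pH 7.6 with 10 mM MgCl2.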
Hits are given with their value; - = inactive; ? = inconclusive; . = not tested or not shown; ! = a repeat was not active; [ ] = another dose, or the depositor's remark. A selection: hits, their analogues and other compounds. The true share with any hit is near 12%. Calls follow the shape of the dose curve; as a rule, active = well fitted curve in the direction sought with a large enough effect; inconclusive = small, poorly fitted or top-dose-only effect, or another doubt; inactive = no such curve, though single readings can be large; an effect the other way counts as inactive or inconclusive.

SMILES	G9a block	HP1b chromo inh	JMJD2A Tudor inh	BAZ2B block	L3MBTL1 inh	Sfp PPTase inh
CCN(c1ccccc1)S(=O)(=O)c1ccc(Cl)c(NC(=O)CSc2nncs2)c1	-	-	79.4µM	-	-	-
CSc1cccc(N2CC(C(=O)N(CC(C)C)c3c(N)n(Cc4ccccc4)c(=O)[nH]c3=O)CC2=O)c1 (stereo not given)	39.8µM	-	-	?	?	.
Cc1ccc(CCNC(=O)c2c(C)oc3ncnc(N4CCOCC4)c23)cc1	-	-	-	-	.	.
CCCCC(=O)Nc1nc(C)c(-c2csc(Nc3ccccc3OC)n2)s1	?	-	?	?	-	-
Brc1ccc2c(c1)OCCOCCOc1cc(Br)ccc1OCCOCCOCCO2	-	-	-	-	-	-
Cc1nc2ccccc2c(=O)n1/N=C/c1ccccc1O	.	-	-	-	-	-
CSc1nnc(N2C(=O)C(O)=C(C(=O)c3ccc(C)o3)C2c2ccc(C)cc2)s1 (stereo not given)	-[0.501 µM]	-	-	?	.	15.8µM
CCCN1CNc2c(c(=O)[nH]c(=S)n2CCc2cccc(OC)c2)C1	.	-	-	.	.	.
COc1ccc(CCNc2nc(-c3ccc(OC)c(OC)c3)cc(C(F)(F)F)n2)cc1OC	-	-	-	-	.	.
Cc1ccc(S(=O)(=O)Nc2nc(C)c(C(=O)Nc3ccccc3)s2)cc1	?	-	-	-	-	-
NC(=O)COc1ccc2oc(-c3ccccc3)cc(=O)c2c1	50.1µM	-	-	.	.	-
Cc1ccc(OCCCCNC(C)c2ccccc2)c(C)c1 (stereo not given)	11µM	-	20µM	?	-	-
CC(=O)c1cccc(NC(=O)C2CCCN(c3nnc(-n4cccc4)s3)C2)c1 (stereo not given)	-	-	-	-	.	.
O=C(Cn1cc(C(=O)c2ccncc2)c(=O)c2cc(F)ccc21)Nc1ccc(Cl)cc1	-	-	-	-	.	.
CC(C)NCC(O)COc1cccc2ccccc12 (stereo not given)	3.16µM!	-	-	-	.	-
COc1ccc(-c2csc(NNC3=NCCCCC3)n2)cc1	10µM	?	?	?	-	13µM
Cc1ccc(-c2ccc(SCC(=O)c3ccccc3)nn2)cc1	35µM	-	-	-	-	-
S=c1[nH]nc(CCc2nc3ccccc3[nH]2)n1-c1cccc(Cl)c1	-[0.501 µM]	-	45µM	-	-	50µM
O=C(NC(=S)Nc1cccc(F)c1)c1cccc([N+](=O)[O-])c1	?	-	?	-	.	?
Cc1ccc(NC(=O)CN2CCSc3ccc(S(=O)(=O)N4CCCC4)cc32)cc1C	-	-	-	-	.	.
Cc1c(CN(C)CCc2ccccc2)c(=O)n(-c2ccccc2)n1C	4µM	?	3.5µM	?	-	-
COc1cc(NC(=O)CSc2ccc(-c3ccco3)nn2)cc(OC)c1	?	-	-	-	.	28.2µM
Cc1cccc(OCC(=O)N(Cc2ccc(C(C)(C)C)cc2)Cc2ccco2)c1	-	-	-	-	.	.
ClCC1=Nc2cccc3cccc(c23)N1	?	.	.	79µM	.	63µM
CCOC(=O)c1[nH]c(C)c(C(=O)OC)c1C	-	-	-	-	-	-
SMILES	G9a block	HP1b chromo inh	JMJD2A Tudor inh	BAZ2B block	L3MBTL1 inh	Sfp PPTase inh
Cc1cc(C)cc(OCc2cc(=O)n3c(-c4ccccc4)csc3n2)c1	-	-	?	79µM	.	.
CCOc1ccc(CNC(=O)CCS(=O)(=O)c2cc3c4c(c2)CCN4C(=O)CC3)cc1	-	-	-	-	.	.
CC(NC(=O)/C(=C\c1ccco1)NC(=O)c1ccco1)C(=O)O (stereo not given)	35.5µM	-	-	-	?	-
COc1ccccc1CNC(=O)CCC1N=C2c3ccccc3N=C(SCC(=O)Nc3ccc(F)cc3)N2C1=O (stereo not given)	-	-	-	-	.	.
COc1ccc(C2(c3ccc(OC)cc3)NC(=O)N(CC(=O)Nc3ccc(N4CCOCC4)cc3)C2=O)cc1	40µM	?	?	?	-	.
CC1=C(c2ccc(C(C)C)cc2)S(=O)(=O)NC1=NCc1ccccc1Br	-	-	-	-	.	.
Cc1cccn2c(=O)cc(COc3cccc(NC(=O)COc4ccc(F)cc4)c3)nc12	-	-	-	-	.	.
CC(=O)C1=C(O)C(=O)N(Cc2cccnc2)C1c1ccc(O)cc1 (stereo not given)	50µM	-	-[11.4 µM]	79µM	-	-
Nc1ccc2c(c1)OCCOCCOCCOCCOCCO2	14µM	-	-	-	-	-
O=C(CN1CCN(c2ccc(F)cc2)CC1)c1cccs1	15.8µM	-	-	-	-	-
CCOc1ccc(NC(=O)C(C)n2c(=O)cc(-c3ccccc3)c3c(C)nn(C)c32)cc1 (stereo not given)	-	-	-	-	.	.
CC(=O)Oc1ccc(C(=C2CCCCC2)c2ccc(OC(C)=O)cc2)cc1	-[12.7 µM]	.	.	.	.	-
Cc1ccc(-n2ncc(C(=O)NCCCN3CCN(C)CC3)c2C2CCN(C(=O)OC(C)(C)C)CC2)cc1	-	-	-	-	.	.
COc1ccc(Nc2sc(C(=O)c3ccc(Cl)cc3)c(N)c2C(=O)Nc2ccccc2OC)cc1	?	-	?	?	.	-
Cc1cccc(-c2nc3nc(C)cc(NC(C)c4ccccc4)n3n2)c1 (stereo not given)	-	-	-	-	.	.
CC1Cc2ccccc2N1C(=O)CNc1cccc(S(=O)(=O)N2CCCC2)c1 (stereo not given)	50µM	-	6.3µM	?	-	-
O=C(CSc1ncc2c(n1)-c1ccccc1N(Cc1ccc(Cl)cc1)S2(=O)=O)c1ccc(Cl)cc1	-	-	-	-	.	.
Cc1cccc(N2CCN(C(=O)Cn3nc(Cc4cccnc4)c4ccccc4c3=O)CC2)c1C	-	-	?	-	.	.
COc1cccc(/C=N/Nc2ncnc3scc(-c4ccccc4)c23)c1OC	50.1µM	-	?	-	.	-
O=C(Cn1nc(-c2ccccc2)c2ccccc2c1=O)NCC1CCCO1 (stereo not given)	-	-	-	-	-	-
COc1ccc(-n2nc3cc(C)c(NC(=O)c4ccc(-c5ccc(Br)cc5)o4)cc3n2)cc1	-	-	-	-	.	.
COCC(C)n1c(C)cc(C(=O)COC(=O)c2nc3nc(C)cc(C)n3n2)c1C (stereo not given)	56µM	-	-	-	-	-
CCOC(=O)COn1c(=O)c(-c2ccc(OC)c(OC)c2)[n+]([O-])c2ccccc21	22.4µM	.	.	-	?	?
Cc1nc(NC(=O)c2ccccc2)sc1-c1csc(Nc2cccc(Cl)c2)n1	50µM	.	.	?	-	-
CCc1cccc(NC(=O)Cn2c(=O)n(CCc3ccc(OC)c(OC)c3)c(=O)c3ccccc32)c1	-	-	-	-	.	.
Cc1ccc(C)c(OCCCCCn2ccnc2)c1	?	-	?	?	-	-
CCN(CC)c1ccc(NC(=O)COc2ccccc2C#N)cc1S(=O)(=O)Nc1ccccc1OC	2.5µM	?	?	-	-	?
